The list is not random: actives were taken first. Their share in the collection is about 1.6%.
KCNQ2 inh: inhibitors of rat KCNQ2 potassium channel; 1.1% of 310,000 active; B-score at 10 µM; AID 2156; CHO-K1 KCNQ2, FluxOR thallium flux, 20 min; stronger effect = lower value;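 active means fluorescence ratio B-score at most minus 3 library SDs, with starting brightness B-score within 2 library SDs, cut at about -5.5 in these data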
KCNQ2 pot: potentiators of rat KCNQ2 potassium channel; O88943; CHO-K1 KCNQ2, FluxOR thallium flux fluorescence; stronger effect = higher value; B-score at 10 µM; 0.54% of 310,000 active; AID 2239;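 active means fluorescence ratio B-score at least 3 SD of library B-scores, with initial fluorescence B-score within 3 of them, cut at about 5.3 in these data; same plate scores as AID 2156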;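 further: B-score of peak minus minimum over baseline fluorescence ratio after K+ and Tl+ stimulus; positive B-score means potentiation of KCNQ2 with more thallium influx and brighter signal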
Kir21 conf inh: confirmation of mouse Kir2.1 potassium channel inhibitors | Tl flux remaining, % of negative control (stronger effect = lower value), % at 10 µM | Kir2.1-expressing cells, FluxOR thallium flux fluorescence; stronger effect = lower value | 41% of 2,300 active | AID 2032 | shares compounds with KCNQ2 pot;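 active means Primary-screen hit whose thallium flux fell at least 3 control SD below untreated wells in both duplicates, with normal baseline fluorescence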;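 further: 0% = blank wells without stimulus and 100% = stimulated no-compound controls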
Target sequence (P35561 whole entry, looked up): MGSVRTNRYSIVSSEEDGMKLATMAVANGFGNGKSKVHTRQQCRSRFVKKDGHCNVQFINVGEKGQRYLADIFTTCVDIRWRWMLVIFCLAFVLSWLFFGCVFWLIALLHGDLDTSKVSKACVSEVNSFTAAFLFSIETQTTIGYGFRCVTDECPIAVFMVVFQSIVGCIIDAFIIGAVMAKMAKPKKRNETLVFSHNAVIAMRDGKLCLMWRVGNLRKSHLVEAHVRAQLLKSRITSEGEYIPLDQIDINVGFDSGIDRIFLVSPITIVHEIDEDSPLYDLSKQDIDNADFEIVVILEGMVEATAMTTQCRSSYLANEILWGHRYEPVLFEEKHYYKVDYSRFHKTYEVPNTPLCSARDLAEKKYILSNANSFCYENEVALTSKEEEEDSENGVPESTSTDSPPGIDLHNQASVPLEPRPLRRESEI
HEK293 Tl flux: alters thallium flux in parental HEK293 cells, Kir2.1 counter-screen. FluxOR thallium flux fluorescence; 0% = unstimulated blank wells. FluxOR signal as % of negative control (100 = no effect), % at 10 µM. shares compounds with KCNQ2 pot. AID 2105. 19% of 2,300 active;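 active means dye signal at least 3 control SD above or below untreated wells in both duplicates, raw fluorescence within 3, either direction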;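 further: percent is based on the flux ratio of peak minus minimum fluorescence over baseline F0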
CHO-K1 Tl ctr: counter-screen for KCNQ2 potentiators: effect in parental CHO-K1 cells; FluxOR thallium flux fluorescence; zero = vehicle mean+3SD, 100% = vehicle-minus-blank window; 43% of 1,200 active; activity increase over 3SD of controls, % at 10 µM; shares compounds with KCNQ2 pot;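 active means signal rise of at least 3 SD above the untreated control mean, in both duplicate wells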;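 further: counter screen of KCNQ2 potentiator hits so any rise reflects channel-independent effects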
KCNQ1 sel pot: selectivity of KCNQ2 potentiators: effect on human KCNQ1. shares compounds with KCNQ2 pot. CHO KCNQ1 stable, FluxOR thallium flux fluorescence; beyond 3SD, as % of vehicle-control signal. activation over 3SD threshold, % at 10 µM. 28% of 1,200 active. AID 2283;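 active means fluorescence ratio rise of at least 3 SD of vehicle wells above their mean, in both replicate wells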;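 further: 0% = vehicle mean plus 3 SD and 100% = vehicle minus unstimulated blank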
KCNQ2 pot conf: confirmation of rat KCNQ2 potassium channel potentiators; shares compounds with KCNQ2 pot; CHO-KCNQ2 cells, FluxOR thallium flux fluorescence; potentiation, less the hit threshold, % at 10 µM; 68% of 1,200 active; AID 2287;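 active means fluorescence ratio rising 3 SD or more over the vehicle control mean in both replicates, plus primary screen hit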;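 further: peak minus minimum thallium fluorescence divided by baseline after K/Tl stimulus; 0% = vehicle mean plus 3 SD and 100% = vehicle minus unstimulated blank difference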
Kir2-1 sel: mouse Kir2.1 off-target activity of KCNQ2 potentiators; shares compounds with KCNQ2 pot; HEK293 Kir2.1, FluxOR thallium flux fluorescence; 2% of 1,200 active; activity over 3SD threshold, % at 10 µM;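 active means fluorescence ratio rise of at least 3 SD above the vehicle-control mean, seen in both replicates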;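 further: 0% = vehicle mean plus 3 SD and 100% = vehicle minus no-stimulus blank window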
KCNQ2 W236L pot: rat KCNQ2 W236L mutant potentiation by KCNQ2 potentiators. shares compounds with KCNQ2 pot. CHO KCNQ2-W236L, automated patch clamp current. current increase over 3SD of negative controls (%), stronger effect = higher value, % at 25 µM. 10% of 940 active;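 active means current increase at least 3 SD of the untreated controls above them in both duplicate recordings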
An asterisk follows results filed as active; i = inactive; . = no result given; ! = not confirmed by another sample.

SMILES	KCNQ2 inh	KCNQ2 pot	Kir21 conf inh	HEK293 Tl flux	CHO-K1 Tl ctr	KCNQ1 sel pot	KCNQ2 pot conf	Kir2-1 sel	others
CC(=O)N(CCC(c1ccccc1)c1ccco1)Cc1cccs1 (configuration not stated)	-7.8*	-7.8	47%*	i	.	.	.	.
Cn1c(SCCC#N)nnc1-c1ccc(F)cc1	i	0.45	.	.	.	.	.	.
Cc1cccc(S(=O)(=O)N2CCCc3ccccc32)c1	i	.	i	i	.	.	.	.
O=C(COC(=O)CCc1ccccc1)NC(c1ccccc1)c1ccccc1	i	.	.	.	.	.	.	.
COc1ccccc1-c1c(C)oc2cc(OC(=O)c3ccco3)ccc2c1=O	i	0.01	70%*	i	.	.	.	.
COC(=O)c1cc(COc2ccc3oc(C)c(C(=O)OC(C)C)c3c2)c(C)o1	i	.	.	.	.	.	.	.
COc1ccc(F)c(CN(C)CC2CCCN(CCc3ccc(F)cc3)C2)c1 (configuration not stated)	i	.	31%*	i	.	.	.	.
C(=C\c1ccccc1)/CN1CCN(C(c2ccccc2)c2ccccc2)CC1	i	.	.	.	.	.	.	.
COC(=O)CCC(=O)N1CCCC(CO)(Cc2ccccc2C)C1 (configuration not stated)	i	0.29	.	.	.	.	.	.
COc1ccc(/C=N/Nc2cc(C)nc3ccccc23)cc1	i	.	35%*	i	.	.	.	.
Nc1nc2c(nc(SCc3ccccc3Br)n2[C@@H]2O[C@H](CO)[C@@H](O)[C@H]2O)c(=O)[nH]1	i	1.9	.	.	.	.	.	.
CN(C)CCNC(=O)COc1ccc(C23CC4CC(CC(C4)C2)C3)cc1	i	.	41%*	i	.	.	.	.
COc1cccc(NC(=O)c2ccc(NC(=O)C(C)(C)C)cc2)c1	i	1.2	.	.	.	.	.	.
COc1ccccc1C1CC(c2cccs2)=NN1C(=O)CCC(=O)O (configuration not stated)	i	0.69	.	.	.	.	.	.
Cc1cccc(CC(=O)NC2CCCCCC2)c1	i	6.7*	i	i	-6	-37	11*	-34	KCNQ2 W236L pot=i
COc1ccc([N+](=O)[O-])cc1N(CC(=O)N(C)C)S(C)(=O)=O	i	0.52	.	.	.	.	.	.
O=C1ON=C(c2ccccc2)/C1=C/c1ccc(O)cc1	i	.	i	i	.	.	.	.
COc1ccc2c(c1)CCCN2C(N)=Nc1ccc(Cl)cc1	i	1.1	37%*	i	.	.	.	.
Cc1cccc(/C=N\NC(=O)c2ccc(Cl)cc2)c1O	i	2.5	.	.	.	.	.	.
Cn1c(NCc2ccc(Cl)cc2)nc2ccccc21	i	.	25%*	i	.	.	.	.
O=[N+]([O-])c1c(Nc2cccc(O)c2)cc(Cl)c2nonc12	-16*	-16	i	i	.	.	.	.
Cc1ccc(S(=O)(=O)NCc2ccccc2)cc1C(=O)N1CCCCC1	i	1.6	.	.	.	.	.	.
O=C(CSc1nnc(-c2ccc(O)cc2)n1Cc1ccco1)c1cccs1	i	0.02	.	.	.	.	.	.
Cc1ccccc1Nc1nc(N)nc(CCl)n1	i	.	.	.	.	.	.	.
CN(CC(=O)Nc1cccc(F)c1)C(=O)c1ccccc1OCCOc1ccccc1	i	.	.	.	.	.	.	.
SMILES	KCNQ2 inh	KCNQ2 pot	Kir21 conf inh	HEK293 Tl flux	CHO-K1 Tl ctr	KCNQ1 sel pot	KCNQ2 pot conf	Kir2-1 sel	others
CC(=O)Nc1cccc(OCC(=O)NC(C)c2ccc3ccccc3c2)c1 (configuration not stated)	i	2.5	56%*	i	.	.	.	.
O=C(Nc1ncc2c(n1)-c1ccccc1CC2)c1cccs1	i	9.7*	i	i	-9	-9	29*	-14	KCNQ2 W236L pot=i
COC(=O)CN1C(=O)COc2ccc(S(=O)(=O)N3CCCCCC3)cc21	i	.	.	.	.	.	.	.
Cc1onc(-c2ccccc2)c1C(=O)Nc1nc(-c2cc(F)ccc2F)cs1	i	.	.	.	.	.	.	.
CSC(C1CCCC1)n1nnc2ccccc21 (configuration not stated)	i	.	.	.	.	.	.	.
COc1ccc(C)cc1NC(=O)NNC(=O)C1CCC(C(C)(C)C)CC1 (configuration not stated)	i	11*	i	i	-8	-16	31*	-24	KCNQ2 W236L pot=i
COc1cc(-c2nc(-c3ccccc3)c(-c3cccs3)[nH]2)cc(OC)c1OC	i	.	.	.	.	.	.	.
CCCCCCCn1c2c(c(=N)c3c1CCC3)CCCC2	i	1.9	28%*	i	.	.	.	.
Clc1ccc(CSc2nncn2-c2ccccn2)cc1	i	0.68	.	.	.	.	.	.
CCN1CCN(C(c2cccs2)C(C)NC(=O)C(=O)N2CCCCC2)CC1 (configuration not stated)	i	0.2	.	.	.	.	.	.
Cn1c(SCC(=O)O)nnc1-c1ccc(NC(=O)c2ccc(Cl)c(Cl)c2)cc1	i	.	.	.	.	.	.	.
CC(C)c1nc2n[nH]c(N)c2c2c1CCCC2	i	2.2	40%*	i	.	.	.	.
CN(C)S(=O)(=O)c1cccc(C(=O)Nc2ccccc2N2CCCCC2)c1	i	.	.	.	.	.	.	.
Cc1ccc(N(Cc2cc3ccc(C)cc3[nH]c2=O)S(C)(=O)=O)c(C)c1	i	1.3	.	.	.	.	.	.
COC(C(=O)Nc1c(F)cccc1F)c1ccccc1 (configuration not stated)	i	0.09	.	.	.	.	.	.
CN(C)CCN(C(=O)c1ccc2ccccc2c1)c1nc2c(F)cccc2s1	i	.	.	.	.	.	.	.
COc1ccc(N2CCN(c3oc(COc4ccc(Cl)cc4Cl)nc3C#N)CC2)cc1	i	0.01	.	.	.	.	.	.
CN(C)CCCN(C(=O)c1ccc2c(c1)OCCO2)c1nc2ccc(Cl)cc2s1	i	.	54%*	i	.	.	.	.
CCOc1cc(N2CCOCC2)c(OCC)cc1NC(=O)CCC1CCCC1	i	25*	i	i	0.0*	220*	112*	-37	KCNQ2 W236L pot=i
Fc1ccc([C@@H]2CCNC[C@H]2COc2ccc3c(c2)OCO3)cc1	-6*!	-6	34%*	i	.	.	.	.
